Pf Dd2 growth: qHTS Primary assay for Inhibitors of Plasmodium falciparum Dd2 growth in vitro; Potency, µM (series often up to 28.9 µM), usual class: inhibitors; AID 1347417, 2020; 120,000 tested, 4.3% active; P. falciparum Dd2 growth, SYBR Green, 72 h; active = well fitted inhibition curve with a large enough effect; also: nearly all actives have a fitted effect of over 65% in size
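Infected erythrocytes (Dd2, 0.3% parasitemia, 2.5% hematocrit final) are added to compound in RPMI-1640/Albumax II medium, grown 72 h at 37C in low oxygen, then lysed with saponin/Triton-X containing SYBR Green and read by fluorescence.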
A number is an active result; n = inactive; [ ] = remark or other dose. Only a selection was taken, and hits are over-represented in it overall.

SMILES | Pf Dd2 growth
CCOc1nccnc1NC1CCN(C(=O)Cc2cccs2)CC1 | n[5.79 µM]
Cc1cnc(C(=O)N[C@@H]2CCC[C@@H]2C(=O)NCCC2=CCCCC2)cn1 | n
CNC(=O)CN1CCCC(N2CCN(c3cccc(C(F)(F)F)c3)CC2)C1 (stereo not given) | n
O=C(c1cccnc1)N1CCC(c2nnc3n2C(C(=O)N2CCOCC2)CC3)CC1 (stereo not given) | n
CC(C)CNC(=O)c1ccc2c(c1)NC(C)(COc1ccc3[nH]ccc3c1)CO2 (stereo not given) | n
COc1ccc(CCC(=O)N2CCn3c(nnc3[C@@H]3C[C@@H](O)CN3C(C)C)C2)cc1 | n
COCC(=O)N1C[C@@H]2CCCN3CCC[C@@H]([C@H]23)[C@H]1CCCC(=O)NCC1CC1 | n
CCc1ccccc1Nc1nn2c(=O)c3ccc(C(=O)NCc4cccs4)cc3nc2s1 | 14µM
COc1ccc(C(=O)N2CCC(N3CCCOC3=O)CC2)cc1 | n
CCOC(=O)c1c(S(=O)(=O)N2CCCC(C(=O)Nc3ncccc3C)C2)c(C)n(C)c1C (stereo not given) | n
CS(=O)(=O)c1ccc(-c2cnc([C@@H]3COCCN3C3CCOCC3)[nH]2)cc1 | n
COCCN1C(=O)c2ccccc2C(C(=O)NCCC2=CCCCC2)C12CCCC2 (stereo not given) | n
O=C(C1CCOCC1)N1CCC(N2C(=O)C(OCC3CC3)C23CCCCC3)CC1 (stereo not given) | n
COc1cccc(CNC(=O)[C@@H]2C[C@@H](O)CN2C2CCN(C(=O)c3cccc(F)c3)CC2)c1 | n
COc1ccc(OCCn2c(C(C)Oc3ccccc3)nc3ccccc32)cc1 (stereo not given) | n
Cc1ccc(CNC[C@H]2O[C@H](Cc3cc(-c4ccc(F)cc4)on3)CC[C@@H]2O)cc1 | n
Cc1c(NC(=O)c2ccc(N3CCC(C)CC3)c([N+](=O)[O-])c2)cccc1-c1nc2ccccc2o1 | n
O=[S+]1([O-])NCC2(CCN(Cc3ccsc3)CC2)Nc2ccccc21 | n
CC[C@@]1(O)CCN(CC(=O)NCc2cc(C(=O)O)ccc2C)C[C@H]1O | n
CCOC(=O)c1ccc(OCC2c3cc(OC)c(OC)cc3CCN2C(=O)c2ccc(S(=O)(=O)N3CCCC3)cc2)cc1 (stereo not given) | 11.2µM
COc1ccccc1C(=O)N1C[C@@H](F)C[C@H]1C(=O)N1CCOCC1 | n
Cc1ccc(C(=O)NC2CCN(c3cc(-c4ccccc4)[nH]n3)CC2)c(C)c1 | n
O=C(N[C@H]1CO[C@H]2[C@@H]1OC[C@@H]2n1cc(-c2ccccn2)nn1)c1ccc(C(F)(F)F)cc1 | n
CC1=C[C@@H](CN2CCC[C@H]2CO)[C@H](C(C)C)C[C@H]1Cc1nnc(-c2ccc(N(C)C)cc2)o1 | 1.41µM
Cc1ccc(-c2nc3c(cnn3-c3ccccc3)c(=O)n2-c2cccc(Cl)c2)cc1 | n
SMILES | Pf Dd2 growth
CCOc1ccc(CC(=O)NC2CCN(c3cc(-c4cccs4)[nH]n3)C2)cc1OCC (stereo not given) | n
O=C(O)CCC(=O)N[C@H]1CO[C@H]2[C@@H]1OC[C@@H]2n1nnnc1Oc1ccc2c(c1)OCO2 | n
COC(=O)c1cc(NC(=O)c2ccc3c(c2)N(Cc2cccc(Cl)c2)C(=O)c2ccccc2S3=O)cc(C(=O)OC)c1 (stereo not given) | 3.16µM
CN1CCN(c2nc3c(c(=O)[nH]2)CCN(Cc2ccc(Cl)cc2F)CC3)CC1 | n[5.79 µM]
CC(C)CN(CC(C)C)S(=O)(=O)c1ccc(C(=O)Nc2sc3c(c2C(N)=O)CCN(C(C)C)C3)cc1 | n
O=C(O)c1cn(C2CCCCCC2)nn1 | n
Cc1oc(-c2ccc(Cl)cc2)nc1CN1CCCC(C(=O)NCc2ccc(Cl)cc2)C1 (stereo not given) | n
O=C(Nc1ccc(F)cc1)c1cccn2cncc12 | 16µM
OCCC1CN(c2nccc(-c3ccccn3)n2)CCN1Cc1ccoc1 (stereo not given) | n
Cn1nc(C2CCN(C(=O)c3ccccc3)CC2)[nH]c1=O | n
c1ccc(CC2=NOC3(CCN(C4CCCCC4)CC3)C2)cc1 | 10µM
CC(=O)Nc1ccc(S(=O)(=O)N2C[C@@H]3C[C@H](C2)c2ccc(-c4ccc(OC(F)(F)F)cc4)c(=O)n2C3)cc1 | n
CCOC(=O)c1cnc(N2CCN(c3ccc(OC)cc3)CC2)c2ccccc12 | n
COc1cccc(CN2C[C@@H](CO)[C@H](NC(=O)C3CCC3)C2)n1 | n
C=Cc1ccc(CSc2nc(-c3ccc(Cl)cc3)nc3c2Cc2c(CO)cnc(C)c2O3)cc1 | 11µM
CCOc1cc(C(=O)NC2CCN(c3cc(-c4ccccc4)[nH]n3)C2)cc(OCC)c1OCC (stereo not given) | 5µM
Cn1ccc(C(=O)N2CC3ON=C(C(=O)NCc4cccnc4)C3C2)n1 (stereo not given) | n
O=[S+]1([O-])NC2(CCN(Cc3ccc(C(F)(F)F)cc3)CC2)CNc2ccccc21 | 11.2µM
CCS(=O)(=O)N1CCC2(CCC(=O)N(CC3CC3)CC2)CC1 | n
Cc1nnnn1-c1cccc(-c2nc(C3CCOC3)no2)c1 (stereo not given) | n
OC1(CN2CCN(Cc3cccc(Cl)c3)CC2)CCCNC1 (stereo not given) | n
O=C1[C@@H]2C[C@@H](CN2Cc2ccc3c(c2)OCO3)Oc2ccccc2N1CC1CC1 | 13µM
COc1ccccc1C(=O)N1CCC2(CCCCO2)CC1 | n
O=C(C[C@@H]1O[C@H](CNS(=O)(=O)c2ccc(Cl)cc2)[C@@H](O)[C@H]1O)NC1CC1 | n
COc1ccc(OC)c(CN2CCOc3ccc(C(=O)NCc4ccc(C)cc4)cc3C2)c1 | n
SMILES | Pf Dd2 growth
Cc1ccc(NC(=O)c2c(NC(=O)c3ccccc3)sc3c2CCC3)cc1 | n
CC(C)=CCC1(C(=O)O)CCCN(C(=O)C2(Cn3cccn3)CC2)C1 (stereo not given) | n
CN(C)c1nc(-c2ccccc2)nc2c1CCN(C(=O)c1ccncc1)C2 | n
CN1CCC(OC2CCN(C(=O)c3ccccn3)CC2)CC1 | n
CCNC(=O)[C@@H]1C[C@H](NC(=O)c2ccc(CC)s2)CN1C1CCOCC1 | n
CC(C)CN1C(=O)c2cccn2CC1C(=O)N1CCN(Cc2ccc3c(c2)OCO3)CC1 (stereo not given) | n
O=C(CN1CCOCC1)N1CCC(c2nc(CCOCC3CCCC3)no2)C1 (stereo not given) | n
CCC(=O)N1CCN(c2nc3c(s2)CC(C(=O)NCc2ccccc2)CC3)CC1 (stereo not given) | 7.9µM
COCCN1C(=O)CCc2cc(NC(=O)CC(C)C)ccc21 | n
CCn1cc(S(=O)(=O)NCCc2ncc(C)n2Cc2ccc(F)cc2)cn1 | 6.3µM
Cc1noc(C)c1-c1cc2c(c(-c3cccc(CO)c3)c1)C(=O)N(C)C2=O | n
Cc1cccc(C)c1NC(=O)C1CCN(S(=O)(=O)c2cccc3nsnc23)CC1 | n
Cc1ccc(C)c(CN2C(=O)c3ccccc3S(=O)c3ccc(C(=O)NCc4ccccc4Cl)cc32)c1 (stereo not given) | n
O=C(NCCC1CCN(C(=O)Nc2cc(F)cc(F)c2)CC1)c1ccccn1 | n
O=C(Nc1cccc2ccccc12)O[C@@H]1CO[C@H]2[C@@H]1OC[C@@H]2NC(=O)C1CCC1 | n
NC(=O)NCC(=O)N[C@H]1CC[C@H](Nc2nccc(-c3ccncc3)n2)C1 | n
CC1=C[C@@H](CNC(=O)c2cccnc2)[C@H](C(C)C)C[C@H]1Cc1nc2ccc(F)cc2[nH]1 | n
COc1ccc(NC(=O)N2CCc3c(C(=O)NC(C)C)cccc32)cc1 | n
COc1ccc(CCNC(=O)CCc2c(C)nc3cc(-c4cccc(F)c4)nn3c2C)cc1OC | n

Screening results from PubChem.
